Experimental findings from PubChem BioAssay AID1220 (Sanford-Burnham Center for Chemical Genomics, 2008) are described below.

For orientation: inhibition means the relative decrease from the control value, in per cent.

The whole screen tested about 190,000 compounds, of which about 1,300 (0.68%) were called active. Rule as the data show it: active = inhibition above about 50%; inactive = the rest. Many of the other results were omitted from the sample, so actives are more common in it than they were.

The target in this experiment is Mannose-6-phosphate isomerase (Homo sapiens) (UniProt P34949). Put plainly: human PMI inhibitors, high substrate, primary screen, biochemical, fluorescence intensity, high mannose 6-phosphate (AID 1220). As to conditions: recombinant PMI enzyme, coupled fluorescence intensity; at 20 µM; hits give high values.
Chain of Mannose-6-phosphate isomerase (Homo sapiens) (P34949 whole entry, looked up): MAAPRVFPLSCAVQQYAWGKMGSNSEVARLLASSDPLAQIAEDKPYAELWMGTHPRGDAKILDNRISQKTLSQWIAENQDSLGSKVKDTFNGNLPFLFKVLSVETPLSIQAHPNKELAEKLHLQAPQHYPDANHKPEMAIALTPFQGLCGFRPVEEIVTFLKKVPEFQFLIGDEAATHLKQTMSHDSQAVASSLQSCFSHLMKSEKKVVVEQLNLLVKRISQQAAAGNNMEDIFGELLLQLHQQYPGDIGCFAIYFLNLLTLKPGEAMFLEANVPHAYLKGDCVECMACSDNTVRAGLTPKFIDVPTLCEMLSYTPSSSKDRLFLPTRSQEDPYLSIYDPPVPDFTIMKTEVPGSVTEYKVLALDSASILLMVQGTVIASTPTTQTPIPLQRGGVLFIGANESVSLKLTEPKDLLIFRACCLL
With `O=C(CN1CCN(c2ccc(O)cc2)CC1)NC(c1ccccc1)c1ccccc1`, the inhibition was 64% (active). The figure for `CCOC(=O)Cn1c(=O)oc2cc(S(=O)(=O)Nc3ccc(N(CC)CC)cc3C)ccc21` is 51.2% (active); for `Cc1ccc(-c2cc(C(=O)O)c3cc(Br)ccc3n2)o1` it is -44.6% (inactive); for `O=C(CNCc1ccncc1)Nc1cc(S(=O)(=O)N2CCCCC2)ccc1Cl` it is -89% (inactive). Next, `Cc1ccc(N(C(=O)Cn2nnc(-c3ccccc3)n2)C(C(=O)NC2CCCCC2)c2ccccn2)cc1C` (centres undefined): 6.5% (inactive); `Cc1cccc2cc(C3CC(c4cccs4)=NN3C(=O)CCC(=O)O)c(Cl)nc12` (centres undefined): 8.9% (inactive); `O=[N+]([O-])c1ccc(O)c(N=Cc2sc3ccccc3c2O)c1`: 25.4% (inactive). The figure for `O=C(Cc1cccc2ccccc12)Nc1ccc(OC(F)F)c(Cl)c1` is 10% (inactive); for `COc1ccc(C(=O)Nc2cc(OC)cc(OC)c2)cc1` it is 10% (inactive); for `CN(C)S(=O)(=O)c1cccc(NC(=O)c2ccc(N3CCOCC3)c([N+](=O)[O-])c2)c1` it is 8.9% (inactive).

For the molecule `CCOc1cc(N2CCOCC2)c(OCC)cc1NC(C)C(=O)N1CCN(CC)CC1` (centres undefined), the inhibition is 57.1% (active).

In the case of `Cc1ccc(O)c(NC(=O)c2noc3c2CCc2ccccc2-3)c1`, the inhibition was 13% (inactive). Next, `Cc1c2c(c(C)n1C)C(C(=O)NC1CCCCC1)N(Cc1ccccc1)C2=O` (centres undefined): -4.7% (inactive). The figure for `c1ccc2c(Nc3ccc4c(c3)OCCO4)c3c(nc2c1)CCC3` is 12.8% (inactive); for `COc1ccc2c(c1O)-c1ccccc1CCN(C)C2` it is 7.3% (inactive). The figure for `CCCS(=O)(=O)c1cn2cccc(N)c2c1S(=O)(=O)CCC` is 4% (inactive); for `CC1C(C#N)=C(N)OC2=C1C(=O)CC(c1ccccc1)C2` (centres undefined) it is 10.5% (inactive). As for `COc1cc(-c2ccc(NC(=O)CN3CCC(C)CC3)c(OC)c2)ccc1NC(=O)CN1CCC(C)CC1`, the inhibition was 21% (inactive). Next, `COc1ccc(C(=O)C[n+]2cn(C(F)F)c3ccccc32)c(F)c1`: -11.8% (inactive); `CCCn1c(=O)c2ccccc2n2c(SCC(=O)Nc3cc(C)on3)nnc12`: 0% (inactive); `CCOC(=O)C1=C(CSc2nc(C)cc(C)c2C#N)OC(N)=C(C#N)C1c1ccccc1` (centres undefined): 47% (inactive). The figure for `CC1(C)CC(=O)C(/C=N/c2ccccn2)=C(O)C1` is -6.9% (inactive); for `Cc1[nH]n(-c2ccccc2)c(=O)c1/C=N/O` it is 5.9% (inactive); for `CCOC(=O)c1c(C)[n+]([O-])c2ccc3c(non3O)c12` it is 10.7% (inactive). The figure for `CCOC(=O)N1CCN(S(=O)(=O)c2ccc(C(=O)NNc3nc4c(C)cccc4s3)cc2)CC1` is 1.7% (inactive); for `COc1cccc(CNCc2cccnc2)c1OCc1ccccc1` it is -2% (inactive); for `COC(=O)C1=C2SC(C)C(=O)N2C(N)=C(C#N)C1c1ccc(OC)c(OC)c1` (centres undefined) it is 51.3% (active). `N#CC1=C(N)OC2=C(CN(Cc3ccccc3)C/C2=C\c2cccnc2)C1c1cccnc1` (centres undefined): the inhibition was 11.3% (inactive). Next, `CON1C(=O)C(=O)N(OC)C(C)(C)C1(C)C`: 44.6% (inactive); `CCCCC(CC)Cn1c2nc3ccccc3nc2c2c(=N)oc(C)nc21` (centres undefined): -4.2% (inactive). Next, `Nc1cc(Cl)ccc1Oc1ccc(Cl)cc1`: -1.6% (inactive); `O=c1cc(C(F)(F)F)nc(-c2ccccc2)[nH]1`: 0.9% (inactive); `O=C1Nc2ccc(NS(=O)(=O)c3cccs3)c3cccc1c23`: 65.7% (active). Take `Cc1ccc(NC(=S)Nc2ccc3cn[nH]c3c2)c(C)c1`: the inhibition is 44% (inactive). The figure for `N#CCCCN1C(=O)C(O)(CC(=O)c2ccc3c(c2)OCCO3)c2ccccc21` (centres undefined) is 11.1% (inactive); for `O=S(=O)(O/N=C1\CCCc2ccccc21)c1ccccc1` it is -10.1% (inactive); for `CCOc1ccc(/C=C/[N+](=O)[O-])c2ccccc12` it is 55.6% (active).

As for `O=C(Nc1ccc2c(c1)OCCO2)Nc1ccc2c(c1)OCO2`, the inhibition was 13% (inactive). The figure for `O=C(c1cccc(F)c1)N1CCN(c2cc(N3CCCCC3)c(F)cc2[N+](=O)[O-])CC1` is 15.2% (inactive); for `CC1Oc2ccccc2C=C1/C=C1/SC(N2CCOCC2)=NC1=O` (centres undefined) it is 26.6% (inactive). Next, `CCN(CC)c1ccc(C=Nc2cc(C)ccc2C)c(O)c1`: 58.3% (active); `CCCN1CCN(c2nc3c([nH]2)c(=N)ncn3CC(O)CO)CC1` (centres undefined): 2.5% (inactive). Take `COC(=O)CN1C(=O)S/C(=C/c2ccc(N3CCCCC3)o2)C1=O`: the inhibition is 46% (inactive). The figure for `CCOC(=O)N1CCN(C(=S)Nc2cccc(C)c2C)CC1` is 8.4% (inactive); for `CCOCC(=O)Nc1nnc(COCC)s1` it is -1.8% (inactive); for `Cc1cc[n+](-c2nc3ccccc3nc2C(=C=[N-])C#N)cc1` it is 51.9% (active). Next, `C=CCOc1c(Cl)cc(CNc2ccc3[nH]c(=O)[nH]c3c2)cc1OC`: 35% (inactive). Take `CCCCC1(Cc2ccc(OC)c([N+](=O)[O-])c2)C(=O)N(c2ccccc2)N(c2ccccc2)C1=O`: the inhibition is 11% (inactive). For the molecule `O=C(CSc1ccc(-c2ccc(F)cc2)nn1)N1CCCc2ccccc21`, the inhibition was 13.5% (inactive). On to `Cc1ccc(-c2nc3c(c(=O)c4ccccc4n3C)c(=O)n2-c2ccccc2)cc1`, for which the inhibition is 0.4% (inactive). Next, `Cc1ccc(N=Cc2c(O)ccc3ccccc23)cc1F`: 51.7% (active); `CCOc1ccc(-c2csc(NC(=O)CSC3=NC(=O)CN3C(C)=O)n2)c2ccccc12`: 14.8% (inactive); `Nc1ncc2c(n1)-c1ccccc1CC2`: 32.5% (inactive). Next, `Clc1cccc(-c2ccc(C=Nc3ccc(N4CCOCC4)cc3)o2)c1`: 33.8% (inactive). Next, `COc1ccccc1N1CCN(C(=S)Nc2ccc3nc(N4CCOCC4)cc(C)c3c2)CC1`: 62.5% (active). With `COc1ccc(OC)c(-n2c(=S)[nH]c3c(sc(=S)n3-c3ccccc3)c2=O)c1`, the inhibition was 9.2% (inactive).

Consider `CC(=O)NC(CCS(C)(=O)=O)C(=O)Nc1ccccc1C` (centres undefined), for which the inhibition is 3.2% (inactive). Next, `Cc1ccc2nc(N3CCCCC3)c(C=O)c(=O)n2c1`: -6.8% (inactive); `N#CC1=C(N)OC2=C(C(=O)CC(c3ccccc3)C2)C1c1ccoc1` (centres undefined): -1.4% (inactive). `CC(=O)Nc1ccc(C2(O)COc3ccccc3O2)cc1` (centres undefined): the inhibition is -2% (inactive).

In the case of `O=C1CC(c2ccccc2)n2nc(NC(=O)c3cccnc3)nc2N1` (centres undefined), the inhibition was -4.6% (inactive). With `COc1ccc2[nH]c(=O)c(CN(CCO)C(=O)NCc3ccccc3)cc2c1`, the inhibition is 3.9% (inactive).

Take `COc1ccc(OC)c(S(=O)(=O)Nc2ccccc2SC)c1`: the inhibition was 57.1% (active).

Consider `O=C(NCCCN1CCCC1=O)C1CCCO1` (centres undefined), for which the inhibition was 5.1% (inactive).
